High-throughput results from PubChem.
Only some compounds are listed: those with a hit (about 2.2% of all), similar ones and a draw of the others.
Giardia FBPA inh = qHTS Assay for Inhibitors of Fructose-1,6-bisphosphate Aldolase from Giardia Lamblia | 290,000 compounds, 0.71% hits | A8B2U2 | purified Giardia FBPA | AID 2451, 2010 | Potency, µM (top dose mostly 59.6 µM), without a hit: top-dose activity, negative = inhibition, usual class: inhibitors; active = well fitted inhibition curve with a large enough effect; inconclusive = small, poorly fitted or top-dose-only effect, or effect the other way; also: nearly all actives have a fitted effect of over 55% in size
Target sequence (A8B2U2 whole entry, looked up): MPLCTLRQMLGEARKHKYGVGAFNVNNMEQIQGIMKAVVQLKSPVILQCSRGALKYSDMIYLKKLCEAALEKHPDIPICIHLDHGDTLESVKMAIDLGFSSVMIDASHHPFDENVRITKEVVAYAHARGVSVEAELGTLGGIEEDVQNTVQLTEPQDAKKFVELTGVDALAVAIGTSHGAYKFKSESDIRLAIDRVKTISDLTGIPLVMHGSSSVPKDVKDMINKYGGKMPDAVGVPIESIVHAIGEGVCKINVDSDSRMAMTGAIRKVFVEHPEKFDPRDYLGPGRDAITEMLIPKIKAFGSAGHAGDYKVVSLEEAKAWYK
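Giardia FBPA (40 nM reagent) was preincubated 10 min at RT with compound (up to 57.5 uM final), then substrate plus GAPDH/TPI/NAD/arsenate coupling system with diaphorase/resazurin was added; resorufin fluorescence (525/598 nm) was read after 20 min.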
FMDV inh = High Throughput Screening for Foot and Mouth Disease Virus Antivirals. FMDV antiviral cell-based qHTS. Potency, µM (series often up to 57.9 µM), inactives show at the top dose activity change, negative = inhibition, actives largely listed as inhibitors. AID 1159524, 2015. 410,000 compounds, 1.2% hits; calls by dose curve; tested in HEK293T cells; also: read-out not given here; nearly all actives have a fitted effect of over 45% in size
VACV mCherry inh = qHTS for Stage-Specific Inhibitors of Vaccinia Orthopoxvirus: mCherry Reporter Primary qHTS. Vaccinia virus mCherry reporter infection, fluorescence. Potency, µM (top dose mostly 36.5 µM), for inactives: top-dose activity change, negative = inhibition, usual class: inhibitors. 310,000 compounds, 0.63% hits. AID 720579, 2013; calls by dose curve; tested in A549 cells; also: nearly all actives have a fitted effect of over 35% in size
VACV Venus inh = qHTS for Stage-Specific Inhibitors of Vaccinia Orthopoxvirus: Venus Reporter Primary qHTS; Vaccinia virus Venus reporter expression, fluorescence; Potency, µM (series often up to 36.5 µM), for inactives: at the top dose activity change, negative = inhibition, most hits filed as inhibitors; 330,000 compounds, 0.46% hits; AID 720580, 2013; calls by dose curve; tested in A549 cells; also: nearly all actives have a fitted effect of over 30% in size
* = called active by the depositor; i = inactive; ? = inconclusive; . = no result shown; ! = a repeat was not active; [ ] = dose if it differs, or a comment. % is scaled to controls: 0 for no effect and ±100 for the full control effect; potency is read from the fitted curve at half-maximal effect.

SMILES	Giardia FBPA inh	FMDV inh	VACV mCherry inh	VACV Venus inh
CC(=O)c1ccc(N2CCN(S(=O)(=O)c3ccc4c5c3CC(=O)N5CC(C)S4)CC2)cc1 (stereo not drawn)	?	14.1µM*	.	.
CC(C)c1ccc(S(=O)(=O)N2CCN(C(=O)Cc3ccsc3)CC2)cc1	.	8.8%	-21.0%	-25.4%
CCn1cc(C2=NC(C)CO2)c2ccccc21 (stereo not drawn)	1.8%	16.8%	.	.
CN(C)C(=O)COc1ccccc1C(=O)OCC(=O)N(CCC#N)c1ccccc1	.	.	-7.2%	-14.8%
Cc1cnc(C)c(Nc2nc(C(N)Cc3ccccc3)cs2)n1 (stereo not drawn)	.	-25.4%	-7.3%	-10.2%
O=C(c1ccco1)N1CCN(/C=C2\Nc3ccccc3C(=O)N2c2ccc(F)cc2)CC1	.	.	-12.0%	-4.2%
COc1ccc(CN(C)C[C@@H]2OCCCC[C@H](C)Oc3ccc(NC(=O)Cc4ccccc4)cc3C(=O)N([C@@H](C)CO)C[C@@H]2C)cc1	.	-21.5%	-14.6%	-14.3%
O=c1[nH]c2ccccc2nc1NCc1ccccc1	-3.7%	-8.2%	i	-25.2%
OC1(c2cccnc2)CCN(Cc2ccc3c(c2)CN(Cc2ccc(F)c(F)c2)CCO3)CC1	.	-23.3%	-12.0%	-10.6%
C=C(C)COc1ccc(-c2n[nH]c(C)c2-c2ccc(OC)cc2)c(O)c1	-18.1%	25.1µM*	.	10µM*
CNc1ncnc(Sc2nc(N)nc3nc[nH]c23)c1[N+](=O)[O-]	.	?	5.01µM*	?
CCC(CO)[n+]1c(C)cc(/C=C2\Sc3ccccc3N2Cc2ccccc2)cc1C (stereo not drawn)	-20.1%	10µM*	i	-29.7%
CC(C)OCCCNc1ncnc2c1[nH]c1ccccc12	0.9%	17.8µM*	.	.
CCS(=O)(=O)Nc1cc(C(=O)N[C@H]2CCCCNC2=O)c2c(c1)nc(-c1ccccc1)n2C	.	-18.4%	i	-11.8%
NC1=C(Cl)C(=O)c2ccc(S(N)(=O)=O)cc2C1=O	.	2.51µM*	?	0.501µM*
CC1CC(C)CC(C)C(O)C(C#N)=CC=CCC(C2CCCC2C(=O)O)OC(=O)CC(O)C(C)C1 (stereo not drawn)	.	?	?	1.12µM*
O=C(/C=C/c1ccccc1)NC(NC(=S)Nc1cc(Cl)ccc1Cl)C(Cl)(Cl)Cl (stereo not drawn)	-7.2%	-12.0%	10µM*	?
C=CCN1c2ccccc2[C@]23C[C@@H](C(=O)OC)N(S(=O)(=O)c4ccc(C(F)(F)F)cc4)C2=NC(C(=O)OC)=C(C(=O)OC)[C@H]13	4.5%[12.9 µM]	.	.	.
CC(=O)N1c2ccc(S(=O)(=O)NCC3CCC(C(=O)Nc4ccc(C)c(C)c4)CC3)cc2CC1C (stereo not drawn)	.	17.8µM*	-18.7%	-28.1%
Cc1cc(C)n(Cc2cccc(C(=O)NCC3Cc4cccc(-c5ncccn5)c4O3)c2)n1 (stereo not drawn)	.	-8.0%	-5.6%	-3.7%
O=C(/C=C/c1ccccc1)NC(NC(=S)Nc1ccc(Cl)cc1)C(Cl)(Cl)Cl (stereo not drawn)	-1.3%	-20.6%	.	.
O=S(=O)(Cc1ccccc1)N1CCN(c2nc(-c3cccs3)nc3ccccc23)CC1	.	.	-7.8%	-4.0%
COC1C=CC23c4cc5c(cc4CN(CC2O)C3C1)OCO5 (stereo not drawn)	-21.1%	?	1.26µM*	1.78µM*
CCOC(c1cc(OC)cc([N+](=O)[O-])c1OC)C(C)C(OC)[C@@H](C)/C=C/CC(=O)OC (stereo partly drawn)	-0.9%[12.9 µM]	.	.	.
Oc1ccccc1-c1nc(NCC2CCCO2)c2ccccc2n1 (stereo not drawn)	1.4%	?	-21.5%	-27.1%
SMILES	Giardia FBPA inh	FMDV inh	VACV mCherry inh	VACV Venus inh
CSc1ccc(CN(C)C(=O)c2cc(=O)[nH]c3ccccc23)cc1	1.1%	2.82µM*	i	-18.3%
O=C(CSc1ncnc2sccc12)NCc1ccc2c(c1)OCO2	.	-13.4%	.	.
COc1cccc(Cn2c(=O)c(-c3ccc(Cl)cc3)nc3cncnc32)c1	-1.4%	-15.1%	.	.
CC(C)c1onc(-c2c(Cl)cccc2Cl)c1COc1ccc(/C=C/c2cccc(C(=O)O)c2)c(Cl)c1	12.7%	-17.8%	.	.
CC(=O)c1ccc(N2CCN(S(=O)(=O)c3ccc(-c4cnc(C5CC5)o4)cc3)CC2)cc1	.	31.6µM*!	?	?
COc1ccc(C2CC(c3ccccc3)Oc3ccc(C(C)(C)C)cc32)cc1 (stereo not drawn)	2.0%	.	.	.
O=C(CCCc1nc2ccccc2s1)Nc1nccs1	-9.4%	10.8%	-18.8%	-11.1%
Cc1ccc(NC(=O)CN2C(=O)N/C(=C/c3ccc(C)o3)C2=O)cc1	?	12.8%	.	-12.1%
CCC[C@H]1C[C@H](C(=O)NC(C(C)Cl)C2O[C@@H](SC)C(OP(=O)(O)O)[C@@H](O)[C@@H]2O)N(C)C1 (stereo partly drawn)	9.8%	.	.	.
O=c1c(-c2cc(O)c(O)c(O)c2)coc2cc(O)c(O)c(O)c12	5µM*	-13.1%	-0.2%	-29.2%
Cc1ccc2nc(Nc3nc(-c4ccccc4)cc(=O)[nH]3)nc(C)c2c1	-3.1%	0.0%	.	?
O=C(Nc1ccccn1)c1csc2c1CCCC2	-3.6%	24.6%	i	-13.6%
Cn1cnc([N+](=O)[O-])c1Sc1ccc([N+](=O)[O-])cc1	-0.1%	22.4µM*	-18.3%	-13.8%
CCOC(=O)/C(=C\c1ccc(Cl)cc1)c1nc2sc(C)c(C)c2c(=O)[nH]1	-3.4%	10µM*	?	?
Nc1ccc(/C=C/c2ccc3cccnc3c2)cc1	.	.	17.3%	-4.0%
CCNC(=S)NNC(=O)c1cc(-c2ccc(OC)cc2)nc2ccccc12	22.7%	11.2µM*	-15.6%	-18.2%
COc1ccccc1C(=O)N1CCOc2ccc(C(C)(O)CCn3cccn3)cc2C1 (stereo not drawn)	.	-0.5%	-13.5%	-9.0%
Cc1ncc2c(c1CNC(=O)c1ccc3c(c1)OCO3)CCN(C(=O)/C=C/c1ccc(Cl)cc1)C2	.	-10.9%	-2.9%	15.1%
CCCCCCCCCCOC(=O)Cn1c(COc2ccccc2C)[n+](C)c2ccccc21	-15.0%	?	?	28.2µM*
CN(C)C=NC(=O)c1ccc(N2CCN(c3ncc(C(F)(F)F)cc3Cl)CC2)cc1	-2.4%	-11.8%	.	-11.6%
CC(=O)N(Cc1ccc(F)cc1)C1=C(NCc2ccccc2)C(=O)c2ccccc2C1=O	?	35.5µM*	2.51µM*	3.55µM*
CCOC(=O)c1sc2nc(-c3ccco3)c3c(c2c1N)CC(C)(C)OC3	?	?	10µM*	12.6µM*
CC(C)C(O)c1ccc2c(c1)CN(C(=O)c1ccccc1-n1cccn1)CCO2 (stereo not drawn)	.	-1.7%	-9.0%	1.9%
C=CCOc1ccccc1CNc1cccc(F)c1	-10.9%	-9.2%	-22.6%	-13.2%
Cc1cc2c(c(-c3cnccn3)c1)OC(CNC(=O)c1ccccc1C(F)(F)F)C2 (stereo not drawn)	.	-8.8%	-6.5%	-2.1%
CCN1/C(=C\C(=S)Nc2ccccc2)Sc2ccccc21	-8.8%	-4.6%	-25.9%	-28.4%
O=c1c(Cl)c(Cl)cnn1Cc1ccccc1Cl	-2.6%	25.1µM*	?	?
Cc1ccc(C(=O)CSc2nnnn2C(C)C)c(C)c1	-2.9%	14.1µM*	?	-19.2%
Cc1ccc(CN2C(=O)C(CC(C)C)Nc3ncnc(N4CCN(c5ccccn5)CC4)c32)cc1 (stereo not drawn)	.	-8.3%	28.2µM*	?
CCOC(=O)[C@]12Cc3ccc4ccccc4c3[C@H]1N(Cc1ccccc1)C(=O)c1ccccc12	.	22.4µM*	-13.0%	-6.9%
